Compound activity deposited in PubChem by several laboratories.
Only some compounds are listed: those with a hit (about 3.8% of all), similar ones and a draw of the others.
NALP3 yeast inh: inhibitors of NALP3 inflammasome in yeast; 330,000 tested, 0.39% active; AID 2825; Yeast reconstituted NLRP3/ASC/caspase-1, beta-gal luminescence, 24 h; inhibition, % at 10 µM;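 active = inhibition of 50% or more; inactive = inhibition below 50%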;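 note: plate controls were induced DMSO wells for no effect and uninduced yeast grown without galactose for full effect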
tim23-1 inh: inhibits growth of tim23-1 mutant yeast. S. cerevisiae tim23-1 growth, BacTiter-Glo luminescence, 24 h. inhibition, % at 20 µM. 330,000 tested, 1.3% active;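 active = growth inhibition of the mutant yeast at or above 50%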;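 note: temperature-sensitive mutant grown at 25 °C; plate controls were DMSO-treated mutant yeast for no effect and medium wells lacking yeast for full effect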
CR mimetic SO: lowers age-related superoxide in aged yeast cells. superoxide response (% of plate mean), % at 10 µM. AID 2690. S. cerevisiae aged cells, superoxide DHE fluorescence; active compounds read low. 330,000 tested, 0.18% active;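 active = superoxide response under a set limit, about three screen SD below normal, cut at about 65% in these data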;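 note: yeast aged for seven days with compound at 30 °C before DHE staining; 100% = average MFI of all compound-treated wells on the plate with controls excluded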
tim10-1 inh: inhibits growth of tim10-1 mutant yeast; S. cerevisiae tim10-1 ts strain growth, BacTiter-Glo, 24 h; inhibition, % at 20 µM; 330,000 tested, 2.2% active;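 active = inhibition of at least 40%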;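 note: mutant grown at 25 °C; 0% = DMSO wells with yeast and 100% = wells holding no yeast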
TIM10 inh: inhibits growth of TIM10 yeast strain; S. cerevisiae TIM10 strain growth, BacTiter-Glo luminescence, 24 h; inhibition, % at 10 µM; 330,000 tested, 1.4% active;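 active = inhibition of 40% or more at the single tested concentration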;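 note: wild-type TIM10 isogenic control strain grown at permissive 25 °C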
NALP3 confirm: confirmation of NALP3 inhibitors in yeast; yeast expressing human NALP3, luminescence; inhibition, % at 10 µM; AID 435006; 1,300 tested, 81% active; shares compounds with NALP3 yeast inh; in the data active = inhibition above about 48%
Casp1 ASC ctr: active in yeast caspase-1-ASC counter-screen for NALP3 inhibitors | inhibition, % at 10 µM | 1,000 tested, 66% active | yeast expressing Caspase-1-ASC, luminescence counter screen | shares compounds with NALP3 yeast inh
NALP3 retest: yeast NALP3 inhibition, confirmed on retest. shares compounds with NALP3 yeast inh. yeast expressing human NALP3, luminescence read-out. inhibition, % at 10 µM. 1,000 tested, 53% active. AID 488794
The depositor's hits bear a star; nt = not tested or not shown. Cut-off read from the data, not from the text of the source, unless noted: active = inhibition above about 50%; inactive = the rest.

SMILES | NALP3 yeast inh | tim23-1 inh | CR mimetic SO | tim10-1 inh | TIM10 inh | NALP3 confirm | Casp1 ASC ctr | NALP3 retest
Cc1ccc(C)c(Oc2nnnn2-c2ccccc2)c1 | -108.3 | 30.1 | 106.0 | 27.5 | 27.2 | -5.0 | nt | nt
Fc1ccccc1CSc1nnc(-c2cnccn2)n1Cc1ccco1 | -133.3 | 26.5 | 125.1 | 22.3 | 28.5 | -33.4 | nt | nt
COc1ccc(-c2csc3ncnc(N4CCN(c5ccccc5O)CC4)c23)cc1 | 16.8 | 40.2 | 91.3 | 26.3 | 2.5 | nt | nt | nt
Cc1ccccc1C(=O)Nc1nnc(SC(C)C)s1 | 51.4* | 36.2 | 93.5 | -0.6 | 21.6 | 37.5 | 71.0* | 63.0*
Nc1c(Cl)cc(C2=NCCn3nc4cc(C(F)(F)F)ccc4c32)cc1Cl | 16.8 | 21.6 | 99.6 | 4.7 | 2.3 | nt | nt | nt
CCCCOc1ccc(C(=O)NCC2(c3ccccc3)CCOCC2)cc1 | 15.0 | 41.1 | 120.7 | 30.9 | 19.6 | nt | nt | nt
Cc1ccnc2nc(C(=O)OCC(=O)NC3CCCC(C)C3C)nn12 (stereo unspecified) | 5.4 | -3.7 | 102.3 | 0.2 | 1.8 | nt | nt | nt
O=S(=O)(c1ccc(Cl)cc1)c1snnc1-c1ccccc1 | 60.8* | 30.8 | 95.9 | 12.8 | -6.5 | 72.5* | 73.5* | 66.2*
CCCSc1ccc([C@H]2N[C@@](C)(C(=O)OC)[C@H]3C(=O)N(C)C(=O)[C@@H]23)cc1 | 51.3* | 4.0 | nt | 1.3 | -5.5 | 47.8 | 16.4 | 15.6
O=C(COc1ccc(Br)cc1Br)NC1CCCC1 | 61.9* | -2.2 | 101.8 | -12.8 | -19.8 | 56.4* | 53.4* | 46.8
CSc1nc2ccc(NC(=O)c3ccco3)cc2s1 | 50.6* | 20.8 | 97.8 | -70.7 | -38.2 | 58.3* | 55.8* | 53.6*
COc1ccc(-n2c(-c3ccc(Cl)cc3)c[nH]c2=S)cc1 | 56.6* | 19.2 | 113.5 | 23.1 | -3.6 | 79.6* | 50.7* | 38.4
CCn1c(COc2ccc(C)cc2)nnc1SCc1ccc(C#N)cc1 | 61.4* | 33.7 | 90.7 | 30.9 | -3.3 | 71.3* | 54.1* | 39.4
CC(C)(C)c1cc(CN2CCN(CCO)CC2)cc(C(C)(C)C)c1O | 4.6 | 0.8 | 98.6 | -7.2 | -20.4 | nt | nt | nt
Cc1cccc(N(CC(=O)NC2CCCCC2)C(=O)CCC(=O)Nc2nccs2)c1 | 5.6 | 14.5 | 102.4 | -8.8 | 16.9 | nt | nt | nt
Cc1nc2ccccc2c(=O)n1NC(=O)C1CCC(C(C)(C)C)CC1 (stereo unspecified) | 22.4 | -3.7 | 99.6 | 9.8 | 9.3 | nt | nt | nt
COc1ccc(CCNC(=O)CCOc2cc(C)ccc2C)cc1OC | 16.7 | 8.8 | 89.2 | 2.3 | -9.8 | nt | nt | nt
COc1ccc(NC(=O)c2cc3ccccc3o2)cc1 | 55.3* | 39.7 | 98.5 | -10.7 | 11.6 | 79.2* | 66.4* | 61.4*
CC(=O)Oc1ccccc1C(=O)Nc1ccccc1 | 52.1* | 5.9 | 106.3 | -17.5 | -10.7 | 68.3* | 33.4 | 44.8
CCN(CC)S(=O)(=O)c1ccc(C(=O)Nc2cc(C)cc(C)c2)cc1 | 50.6* | 22.6 | 91.1 | 25.6 | 38.2 | 51.6* | 32.4 | 42.2
COc1ccc(NCCC(O)c2ccc(Cl)cc2)cc1 (stereo unspecified) | 59.1* | -3.8 | 90.8 | -16.0 | -15.1 | 67.1* | 48.9 | 46.0
O=C1c2ccsc2SCCN1Cc1ccc(F)cc1 | 65.3* | 6.4 | 108.7 | 23.9 | -6.9 | 71.8* | 63.2* | 33.5
O=Cc1c(C(=O)O)n(CC(=O)O)c2ccccc12 | 3.6 | 1.4 | 84.7 | 4.1 | 0.5 | nt | nt | nt
Cc1cc(OCc2nc3ccccc3s2)ccc1N | 54.5* | 22.9 | 105.6 | 16.4 | 21.9 | 42.5 | nt | nt
O=C(Nc1ccc(-c2nc3cccnc3s2)cc1)c1ccco1 | 51.4* | 32.1 | 107.2 | -52.3 | -15.2 | 71.8* | 46.5 | 48.1
SMILES | NALP3 yeast inh | tim23-1 inh | CR mimetic SO | tim10-1 inh | TIM10 inh | NALP3 confirm | Casp1 ASC ctr | NALP3 retest
Cc1ccc(CNc2cnn(C34CC5CC(CC(C5)C3)C4)c(=O)c2Cl)cc1 | 52.8* | 22.5 | 93.0 | 3.5 | 35.5 | 48.9* | 5.7 | 25.4
C=CCN=c1scc(C)n1/N=C/c1ccc(O)c(O)c1 | 16.4 | 1.9 | 103.0 | 6.5 | 22.5 | nt | nt | nt
COc1ccccc1CNC(=O)Nc1cccs1 | 13.5 | 17.5 | 86.9 | 21.8 | 27.5 | nt | nt | nt
COc1ccc(C(CNC(=O)Cc2ccc(-c3ccccc3)cc2)N(C)C)cc1 (stereo unspecified) | 4.9 | -1.8 | 94.2 | -31.2 | 16.0 | nt | nt | nt
CCOc1ccc(Br)cc1S(=O)(=O)Nc1ccc(Cl)c(S(=O)(=O)N(CC)c2ccccc2)c1 | -6.5 | 18.2 | 101.6 | 20.8 | 20.6 | nt | nt | nt
COc1ccc(C)cc1NC(=O)CNC(=O)[C@@H]1Cc2ccccc2CN1 | 15.8 | 4.2 | 115.2 | -6.8 | 1.6 | nt | nt | nt
O=C(CSc1nc(COc2ccccc2)nc2ccccc12)NC1CCCC1 | 70.6* | 17.1 | 70.1 | 11.9 | -8.5 | 39.6 | 67.2* | 55.7*
O=C1C(Cl)=C(NCCCO)C(=O)c2ccccc21 | 21.2 | 29.7 | 179.0 | 28.6 | 24.5 | nt | nt | nt
Cc1cccc(NC(=O)c2ccccc2O)c1C | 56.9* | 7.3 | 77.9 | -8.0 | -9.4 | 56.8* | 52.3* | 58.8*
CCSc1oc(-c2ccco2)nc1S(=O)(=O)c1ccc(C)cc1 | 51.7* | 24.6 | 94.0 | -3.9 | -13.1 | 49.9* | 50.2* | 45.6
O=c1cc(-c2ccccc2)[nH]n2cnnc12 | -1.3 | 8.7 | 129.1 | 10.8 | -5.9 | nt | nt | nt
Cc1nccn1-c1ccc(C=O)cc1 | 0.5 | -11.1 | 101.8 | 3.2 | 4.2 | nt | nt | nt
c1ccc(CNc2nc(-c3ccccn3)nc3ccccc23)cc1 | 47.8 | -14.8 | 98.5 | 11.6 | 27.9 | nt | nt | nt
COc1ccc(-c2cc3nc4ccccc4n3c(N)c2C#N)cc1 | 68.3* | 21.1 | 95.2 | 22.7 | 0.9 | 47.3 | 14.8 | 5.9
COc1cccc(OC)c1C(=O)NCCc1ccccc1 | -1.8 | -0.3 | 103.3 | -24.7 | -32.6 | nt | nt | nt
Cc1ccc(S(=O)(=O)N2CCN(CC(=O)Nc3ccc4c(c3)CCC4)CC2)cc1C | 12.5 | 35.5 | 92.3 | 30.7 | 26.9 | nt | nt | nt
C=CCSc1nc2ccccc2n1C(=O)/C=C/c1ccc(OC)c(OC)c1 | nt | nt | 96.9 | nt | nt | nt | nt | nt
CCOC(=O)CC(NC(=O)c1cc2ccccc2oc1=O)c1cccc([N+](=O)[O-])c1 (stereo unspecified) | 22.6 | 14.9 | 100.1 | -1.9 | 14.1 | nt | nt | nt
